# Source: PubChem BioAssay
# Only a selection was taken, and hits are over-represented in it overall.
# VDR inhibitor: vitamin D3 receptor (human) inhibition. VDR-SRC2-3 peptide fluorescence polarization, 2 h. Potency, µM, for the others: max response, negative = inhibition, usual class: inhibitors. 0.93% of 400,000 active. AID 504847; note: % is set by controls: 0 for no effect and ±100 for the full control effect
# Target sequence (P11473 whole entry, looked up): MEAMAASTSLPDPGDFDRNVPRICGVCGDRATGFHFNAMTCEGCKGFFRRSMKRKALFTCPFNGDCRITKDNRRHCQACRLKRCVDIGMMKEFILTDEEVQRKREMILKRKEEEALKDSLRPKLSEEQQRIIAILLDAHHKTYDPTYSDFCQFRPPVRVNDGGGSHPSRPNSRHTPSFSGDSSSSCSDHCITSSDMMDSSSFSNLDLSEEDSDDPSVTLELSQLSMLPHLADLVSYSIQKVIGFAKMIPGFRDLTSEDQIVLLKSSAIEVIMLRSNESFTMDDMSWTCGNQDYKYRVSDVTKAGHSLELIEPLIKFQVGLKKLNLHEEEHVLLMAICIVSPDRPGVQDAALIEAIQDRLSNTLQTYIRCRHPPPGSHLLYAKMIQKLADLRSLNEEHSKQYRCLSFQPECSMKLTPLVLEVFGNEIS
#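 FP read-out; VDR + SRC2-3 coactivator peptide; 23 nl compound by pintool; 2 h RT incubation; reagents held at 4 deg C, protected from light.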
# Glioma ERSR ind: inducers of ER stress response in human glioma cells | U87-MG GRP78 promoter luciferase reporter, 16 h | Potency, µM, for inactives: at the highest dose activation, usual class: activators | AID 602332 | 0.02% of 420,000 active; note: series mostly up to about 76 µM; % of control where 0% means no effect; nearly all actives have a fitted effect of over 35% in size
#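 ERSR induction read as luciferase luminescence (Bright-Glo, 10 min at room temperature) in stably transfected human U87-MG glioma cells exposed to compounds for 16 h, using GRP78 as sensor.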
# G9a block: blocks human histone lysine methyltransferase G9a. 8.8% of 350,000 active. Potency, µM (top dose mostly 102 µM), for the others: at the top dose activity, negative = inhibition, actives largely listed as inhibitors. G9a H3K9 monomethylation, AlphaScreen, 2 h. AID 504332; note: % is set by controls: 0 for no effect and ±100 for the full control effect; nearly all actives have a fitted effect of over 75% in size
#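 G9a (20 nM) preincubated 15 min RT with compounds, then 500 nM biotinylated H3K9 peptide and 20 uM SAM added; 2 h RT reaction. Monomethyl-H3K9 product detected by AlphaScreen with anti-H3K9me1 antibody, streptavidin donor and anti-rabbit IgG acceptor beads.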
# ALOX12 inh: ALOX12 (human) lipoxygenase inhibition. P18054. purified 12hLO, xylenol orange hydroperoxide absorbance. Potency, µM (doses to about 108 µM), without a hit: at the highest dose activity change, negative = inhibition, usual class: inhibitors. 1.1% of 580,000 active. AID 1671190; note: % is set by controls: 0 for no effect and ±100 for the full control effect
#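 Hydroperoxide product was detected by ferrous iron/xylenol orange as the 573 to 405 nm absorbance ratio. Arachidonic acid at 40 uM (final) was turned over for 30 min at room temperature by 150 nM human 12hLO, pH 7.0 Hepes buffer, after 15 min compound preincubation.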
# Sfp inh: inhibitors of Bacillus subtilis Sfp phosphopantetheinyl transferase. Q9F4F7. Potency, µM, for the others: largest response in the series, negative = inhibition, actives largely listed as inhibitors. Biochemical Sfp PPTase activity, qHTS. 3.5% of 310,000 active;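 note: the enzyme is Sfp with the accession as filed and its product quenches rhodamine fluorescence; 0% = enzyme reaction without inhibitor and -100% = no enzyme wells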
#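 Sfp 15 nM + cpd, 15 min RT; start w/ rhodamine-CoA 5 uM, BHQ-2-YbbR 12.5 uM (final); 50 mM Hepes pH 7.6, 10 mM MgCl2, 0.01% NP-40, 0.01% BSA; read 525/598 nm at 0 and 30 min.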
# An asterisk follows results filed as active; u = inconclusive; x = no result shown; [ ] = dose if it differs, or a comment. Calls come from the whole dose curve; as a rule, active = well fitted curve in the direction sought with a large enough effect; inconclusive = small, poorly fitted or top-dose-only effect, or another doubt; inactive = no such curve, though single readings can be large; an effect the other way counts as inactive or inconclusive. Potency is the fitted concentration of half-maximal effect.
SMILES,VDR inhibitor,Glioma ERSR ind,G9a block,ALOX12 inh,Sfp inh
CC(=O)N(C)c1ccc(N=Nc2c(C)[nH]n(-c3ccccc3)c2=O)cc1,-14%,-4%,35µM*,u,-20%
Cc1nnc(N2CCCC(C(=O)NCc3ccc(OC(C)C)cc3)C2)c2nn(-c3ccccc3)c(C)c12 (configuration not stated),-11%,-8%,x,u,89µM*
COc1ccc(CN2CCCN(C(=O)c3cn(C)nc3-c3ccc4c(c3)OCCCO4)CC2)cc1,x,x,x,4%,x
CC(C)(C)NCCOCCOc1ccccc1-c1ccccc1,9%,-4%,3.5µM*,-24%,17%
CC(C)[C@@H](N)C(=O)O,8%,-3%,-1%[59 µM],x,-20%
Cc1nc2ccccn2c1-c1csc(Nc2ccc(C(=O)O)cc2)n1,19%,-5%,u,-8%,-11%
CC/C=C\CC/C=C/CO,x,x,x,6%[176 µM],x
COc1cccc2cc(C(=O)NNC(=O)c3ccc(Br)cc3)c(=O)oc12,-10%,-6%,45µM*,-17%,5%
Cc1cccc(-n2c3c(cc(C#N)c2=O)C(=O)CC(c2ccccc2)C3)c1C (configuration not stated),x,x,x,-8%,x
CNS(=O)(=O)c1cccc(C(=O)OCC(=O)c2ccc(S(=O)(=O)N3CCCCC3)cc2)c1,0%,0%,28µM*,0%,x
Cn1nc(-c2ccc(Cl)cc2)c2cc(C(=O)NCCCN3CCOCC3)sc21,3%,10%,-45%,x,3%
Cc1cc2c(cc(C(=O)N3CCC(C(=O)N4CCCC4)CC3)n2Cc2c(F)cccc2Cl)o1,-10%,-3%,50µM*,-7%,50µM*
O=C(N/N=C/c1ccccc1C(=O)O)c1cccc(S(=O)(=O)Nc2cc(Cl)ccc2Cl)c1,u,-6%,-2%[59 µM],-30%,10%
COc1ccc2[nH]cc(CCNC(=O)c3ccc4c(c3)C(O)CCCCCN4C)c2c1 (configuration not stated),x,x,x,-7%,x
COc1cc(NC(=O)CSc2ccc(-c3ccco3)nn2)cc(OC)c1,-12%,6%,u,-6%,28µM*
COc1ccc(-c2cccc(NC(=O)c3ccco3)c2)nn1,-8%,-1%,50µM*,-25%,x
CN1CCc2c([nH]c3ccccc23)C12CCN(C(=O)C1CCC1)CC2,x,x,x,11%,x
Cc1cccc(C)c1NC(=O)Cn1cc(S(=O)(=O)Cc2ccc(F)cc2)c2ccccc21,-11%,-3%,-32%[59 µM],50µM*,x
O=c1/c(=C/c2ccccn2)sc2nc3ccccc3n12,-12%,-4%,50µM*,-5%,-4%
Cc1ccc(C(=O)NC(=S)Nc2ccc(CN3CCOCC3)cc2)cc1,16%,0%,-23%,35µM*,12%
Cc1cccc(Nc2nc(-c3ccc4c(c3)CCN4S(C)(=O)=O)cs2)c1,x,x,x,35µM*,x
O=C(C1=C(O)C(=O)N(CCc2ccccc2)C1c1cccs1)c1ccco1 (configuration not stated),-24%,-2%,50µM*,u,22%
CC1SC(=NC(=O)c2ccncc2)NC1=O (configuration not stated),-18%,0%,40µM*,0%,11%
Cc1[nH][nH]c(=O)c1C(c1ccc(-c2ccccc2C(=O)O)o1)c1c(C)[nH][nH]c1=O,-9%,-4%,3.5µM*,u,u
COc1ccc(C(=O)c2oc3ccc(NC(=O)c4ccncc4)cc3c2C)cc1,x,x,x,3%,x
SMILES,VDR inhibitor,Glioma ERSR ind,G9a block,ALOX12 inh,Sfp inh
COc1cccc(N2C(=O)C3CCCN3C2c2ccc(N(C)C)cc2)c1 (configuration not stated),0%,0%,u,-3%,0%
CCOC(=O)CN1CC23C=CC(O2)C(C(=O)O)C3C1=O (configuration not stated),-17%,-3%,-41%,380%,18%
COc1ccc(NC(=O)CCS(=O)(=O)c2nc(-c3ccc4c(c3)OCO4)cc(C(F)(F)F)n2)cc1OC,u,-1%,11µM*,-22%,x
COc1c(O)ccc(/C=C(\C#N)c2nc3ccccc3[nH]2)c1[N+](=O)[O-],2%,7%,7.9µM*,u,-16%
CC(=O)Oc1ccc(C2(C)CC(C)(C)Oc3cc(OC(C)=O)ccc32)c(OC(C)=O)c1 (configuration not stated),-12%,-3%,x,22%,5%
Cc1ccc(S(=O)(=O)NN2C(=O)/C(=C/c3cccs3)SC2=S)cc1,-15%,-3%,20µM*,u,79µM*
CCCCn1c(O)c(C2=Nc3ccccc3SC(c3ccc(O)cc3)C2)c(=O)[nH]c1=O (configuration not stated),x,x,x,28µM*,x
CC1=C(C(=O)OCc2ccccc2)C(c2ccc(Cl)cc2Cl)NC(=O)N1CCCC(=O)O (configuration not stated),-1%,-2%,56µM*,x,u
COc1ccc(CCN2CC(C(=O)N(C)Cc3ccc(C)o3)CCC2=O)cc1 (configuration not stated),-14%,7%,u,4%,22µM*
COc1cc(C(=O)NNc2nc3cc4c(cc3s2)OCO4)cc(OC)c1OC,-3%,-3%,u,u,20µM*
COc1ccccc1Nc1ncc2c(n1)CN(C(=O)c1ccc(Oc3ccccc3)cc1)CCN2,x,x,x,0%,x
COc1cccc(CNC2CCCc3ccccc32)c1OC (configuration not stated),-2%,-5%,40µM*,u,-7%
O=C(CCc1ccccc1)Nc1nc2c(F)cc(F)cc2s1,-13%,-4%,-4%,0%,35µM*
CC(=O)N1CCN(c2ccc(NC(=O)c3ccc(Cl)cc3)cc2)CC1,4%,-2%,17%[59 µM],-25%,23%
COc1ccc(/C=C/C(=O)O)cc1Br,x,x,x,2%,x
BrC(=C\c1ccccc1)/C=N/Nc1nc2ccccc2[nH]1,u,4%,u,2%,-65%
O=C(COC(=O)c1ccc([N+](=O)[O-])cc1Cl)c1ccc2c(c1)OCCO2,x,x,x,-10%,x
CN1CCN(c2ccc(NC(=O)c3cccc(Cl)c3)nc2)CC1,x,x,x,1%,x
COc1ccc(CN2CCC(C(=O)N(C)CCc3ccc(OC)c(OC)c3)CC2)c(OC)c1,3%,-4%,10µM*,u,-9%
N#Cc1cccc(CN2CCC3(CC2)CC(Cc2nc(C4CC4)no2)CCO3)c1 (configuration not stated),x,x,x,16%,x
